The source of these data is PubChem BioAssay (NCI).

The panel holds about 83,000 compounds, 20% with a hit somewhere; the sample as a whole holds those more often.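 Cell lines were cultured in 96-well plates, exposed to a single compound concentration, and assessed for percent growth 48 hours later.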 A number with no mark means an inactive call. The calls were made as follows: active = growth percent below 10; inactive = the rest.

This assay concerns MDA-MB-468 breast. As to the kind of experiment: NCI-60 one-dose screen, 48 h (100 = growth as untreated, 0 = no growth, -100 = all killed). The note with it: 10 µM unless noted.
On to `Cc1cc2nc(CS)[nH]c2cc1C`, for which the growth was 85.2%.

`COCCn1c(Nc2ccc(C(=O)NO)cc2)nc2ccccc21`: the growth is 63.7%.

For `CCOC(=O)Oc1c(OC)cc(C(=O)O[C@@H]2C[C@@H]3CN4CCc5c([nH]c6cc(OC)ccc56)[C@H]4C[C@@H]3[C@H](C(=O)OC)[C@H]2OC)cc1OC`, the growth is 98.8%.
